Measured values as given in PubChem BioAssay.
For part of these data: Measured potencies and affinities stand elsewhere. Calls of active or inactive are those of the source.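 How the source made its calls, unless noted: active means primary screen inhibitor hit that blocks the TRPC4 channel at some tested dose, yielding a dose curve; inactive means the rest.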

Experiments:
[1] = system: TRPC4 beta (transient receptor potential cation channel C4), mouse; assay: TRPC4 cation channel opening, retest – cell-based, Fluo4 calcium, HEK293 TRPC4beta/mu-opioid, duplicates, 10 µM, confirmation (AID 2426;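 active means fluorescence ratio normalized to control raised more than 50% in primary screen plus both repeat runs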); conditions: Fluo4 calcium fluorescence, at 10 µM; active compounds read high
[2] = system: transient receptor potential cation channel C4 beta (TRPC4), mouse; assay: TRPC4 cation channel opening, second retest – cell-based, second round, Fluo4, HEK293 TRPC4beta/mu-opioid, 1 µM, confirmation (AID 2461;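 active means primary screen active and over 50% activation in each of two duplicate runs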); conditions: Fluo4 calcium fluorescence, at 1 µM; active compounds read high
[3] = system: TRPC4 (transient receptor potential cation channel C4 beta), mouse; assay: potentiation of DAMGO EC20 TRPC4 response – cell-based, second round, Fluo-4, HEK293 TRPC4beta/mu-opioid, 1 µM, confirmation (AID 2554;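 active means primary screen hit whose fluorescence ratio, in both repeats, exceeds the weak agonist control mean by 3 SD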); conditions: DAMGO EC20, Fluo-4 calcium flux, at 1 µM; active compounds read high
[4] = system: TRPC4 beta (transient receptor potential cation channel C4), mouse; assay: potentiation of DAMGO EC20 TRPC4 response – cell-based, Fluo-4, HEK293 TRPC4beta/mu-opioid, confirmation (AID 2555;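 active means primary screen hit whose calcium fluorescence ratio, in both repeats, exceeds the weak agonist control mean by 3 SD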); conditions: DAMGO EC20, Fluo-4 calcium flux, at 10 µM; active compounds read high
[5] = target: Short transient receptor potential channel 4 (Mus musculus) (UniProt Q9QUQ5); assay: blockers of DAMGO-evoked TRPC4 calcium flux – cell-based, Fluo4, HEK293 TRPC4beta/mu-opioid, confirmation (AID 2636;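 active means calcium signal cut by more than 3 SD below the full-agonist control yet still positive, in both repeats and the earlier primary screen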); conditions: at 10 µM; active compounds read high
Sequence of Short transient receptor potential channel 4 (Mus musculus) (Q9QUQ5 whole entry, looked up): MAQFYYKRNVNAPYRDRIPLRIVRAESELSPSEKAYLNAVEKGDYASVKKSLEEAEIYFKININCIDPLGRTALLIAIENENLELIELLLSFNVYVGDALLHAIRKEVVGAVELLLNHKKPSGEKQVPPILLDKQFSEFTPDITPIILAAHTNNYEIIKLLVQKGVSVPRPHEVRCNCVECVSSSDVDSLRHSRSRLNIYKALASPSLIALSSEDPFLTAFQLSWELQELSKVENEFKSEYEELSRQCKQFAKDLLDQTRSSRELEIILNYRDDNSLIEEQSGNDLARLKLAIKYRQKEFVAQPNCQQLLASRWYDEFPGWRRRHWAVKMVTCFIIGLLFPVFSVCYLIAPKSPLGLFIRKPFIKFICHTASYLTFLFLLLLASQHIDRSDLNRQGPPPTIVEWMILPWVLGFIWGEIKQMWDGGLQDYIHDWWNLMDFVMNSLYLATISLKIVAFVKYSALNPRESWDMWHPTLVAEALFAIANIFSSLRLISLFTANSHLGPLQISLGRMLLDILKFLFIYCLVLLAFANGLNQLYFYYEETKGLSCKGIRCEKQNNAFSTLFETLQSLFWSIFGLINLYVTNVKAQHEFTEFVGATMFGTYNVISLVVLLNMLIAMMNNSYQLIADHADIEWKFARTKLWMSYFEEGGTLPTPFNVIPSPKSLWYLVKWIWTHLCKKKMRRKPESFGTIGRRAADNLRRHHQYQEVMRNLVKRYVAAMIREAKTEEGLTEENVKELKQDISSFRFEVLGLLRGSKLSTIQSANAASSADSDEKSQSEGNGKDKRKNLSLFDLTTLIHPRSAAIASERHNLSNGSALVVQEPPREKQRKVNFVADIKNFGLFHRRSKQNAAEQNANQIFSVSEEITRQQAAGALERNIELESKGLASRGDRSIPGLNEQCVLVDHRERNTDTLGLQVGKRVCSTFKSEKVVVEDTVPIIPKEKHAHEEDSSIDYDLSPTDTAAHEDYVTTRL

[6] = target: Short transient receptor potential channel 4 (Mus musculus) (UniProt Q9QUQ5); assay: blockers of DAMGO-evoked TRPC4 calcium flux – cell-based, second round, Fluo4, HEK293 TRPC4beta/mu-opioid, 1 µM, confirmation (AID 2637;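 active means calcium signal ratio cut to more than 3 SD under the fully stimulated control mean yet still positive, in both repeats and the primary screen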); conditions: at 1 µM; active compounds read high
[7] = target: Short transient receptor potential channel 4 (Mus musculus) (UniProt Q9QUQ5); assay: calcium entry via TRPC4 opening agents – cell-based, HEK293 TRPC4/mu-opioid, Fluo-4 calcium, dose response (AID 434937;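 active means primary screen activator hit with a dose response curve and TRPC4 channel activation at any tested dose; inactive means no activation, no dose response, or not a primary hit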)
[8] = target: Short transient receptor potential channel 4 (Mus musculus) (UniProt Q9QUQ5); assay: potentiation of DAMGO-evoked TRPC4 calcium signal – cell-based, HEK293 TRPC4/mu-opioid, Fluo-4 calcium, EC20 DAMGO, dose response (AID 434941;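 active means earlier screen potentiator hit that boosts the TRPC4 ion channel at some dose, with a dose response; inactive means no potentiation, no dose response, or not a prior hit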;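 further: calcium entry triggered by an EC20 dose of DAMGO at the co-expressed mu-opioid receptor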)
[9] = target: Short transient receptor potential channel 4 (Mus musculus) (UniProt Q9QUQ5); assay: block of DAMGO-driven TRPC4 calcium entry – cell-based, HEK293 TRPC4/mu-opioid, Fluo-4 calcium, dose response (AID 434942)
[10] = target: Short transient receptor potential channel 6 (Mus musculus) (UniProt Q61143); assay: TRPC6 blockade by TRPC4 inhibitor hits – cell-based, HEK293, membrane potential dye, duplicate, selectivity assay for TRPC4 inhibitor project, confirmation (AID 434948;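 active means active in primary screen and both duplicates, each dropping signal beyond three positive-control SD with fluorescence still positive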); conditions: HEK293 TRPC6, membrane potential dye fluorescence, at 10 µM, stimulated with maximal-effect acetylcholine; active compounds read high
Sequence of Short transient receptor potential channel 6 (Mus musculus) (Q61143 whole entry, looked up): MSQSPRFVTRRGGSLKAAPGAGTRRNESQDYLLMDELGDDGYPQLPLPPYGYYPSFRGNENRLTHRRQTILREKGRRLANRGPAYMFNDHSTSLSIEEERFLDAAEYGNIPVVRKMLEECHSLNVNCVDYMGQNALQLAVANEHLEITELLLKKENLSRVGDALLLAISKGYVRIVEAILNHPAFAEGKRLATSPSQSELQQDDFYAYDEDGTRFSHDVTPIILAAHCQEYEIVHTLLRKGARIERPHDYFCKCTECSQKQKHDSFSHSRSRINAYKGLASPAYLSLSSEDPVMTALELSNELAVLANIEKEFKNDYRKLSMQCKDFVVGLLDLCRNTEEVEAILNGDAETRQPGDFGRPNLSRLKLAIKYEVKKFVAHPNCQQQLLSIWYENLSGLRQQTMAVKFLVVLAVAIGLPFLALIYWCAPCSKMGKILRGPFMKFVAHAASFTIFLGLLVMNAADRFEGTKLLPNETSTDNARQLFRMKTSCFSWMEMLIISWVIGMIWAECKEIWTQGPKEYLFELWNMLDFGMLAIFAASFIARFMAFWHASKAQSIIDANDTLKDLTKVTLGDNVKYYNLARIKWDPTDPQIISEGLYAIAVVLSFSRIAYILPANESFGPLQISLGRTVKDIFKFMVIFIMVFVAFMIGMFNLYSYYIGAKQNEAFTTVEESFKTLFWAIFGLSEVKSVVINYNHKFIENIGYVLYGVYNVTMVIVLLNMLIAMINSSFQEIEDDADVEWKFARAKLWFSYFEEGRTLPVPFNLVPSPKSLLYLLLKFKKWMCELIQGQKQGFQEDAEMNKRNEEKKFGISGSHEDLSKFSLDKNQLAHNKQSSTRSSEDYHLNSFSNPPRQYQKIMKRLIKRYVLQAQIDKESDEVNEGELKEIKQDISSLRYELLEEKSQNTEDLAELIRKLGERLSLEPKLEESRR

[11] = target: Short transient receptor potential channel 6 (Mus musculus) (UniProt Q61143); assay: TRPC6 opening by TRPC4 activator hits – cell-based, HEK293, membrane potential dye, duplicate, selectivity assay for TRPC4 activator project, confirmation (AID 434950;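 active means membrane potential signal rise above negative control mean plus 3 SD in both duplicates, also active in the earlier TRPC4 screen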); conditions: HEK293 TRPC6, membrane potential fluorescence, at 10 µM; activation: active compounds read high; outcome: activation
[12] = target: Short transient receptor potential channel 6 (Mus musculus) (UniProt Q61143); assay: positive modulators of mouse TRPC6 channel – HEK293 cells, membrane potential dye, duplicate, selectivity assay for TRPC4 potentiator project, confirmation (AID 434952;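 active means compound raising the membrane signal above positive-control mean plus 3 SD in both repeats, and a primary screen hit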); conditions: HEK293 TRPC6, membrane potential dye fluorescence, at 10 µM, maximal acetylcholine added after compound; active compounds read high
[13] = target: Short transient receptor potential channel 4 (Mus musculus) (UniProt Q9QUQ5); assay: calcium flux activators in TRPC4/5HT1a cells, counter-screen for TRPC4 activator project, cell-based, second counter screen, HEK293 TRPC4/5HT1a, Fluo-4 (AID 434977;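 active means calcium signal rise above buffer-control mean plus 5 SD in both duplicates, and also a hit in the primary screen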); conditions: Fluo-4 calcium flux, at 10 µM; active compounds read high
[14] = serotonin-gated TRPC4 signal block – cell-based, second counter screen, HEK293 TRPC4/5HT1a, Fluo-4, counter-screen for TRPC4 inhibitor project, confirmation (AID 434978;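 active means primary screen active whose calcium signal fell more than 3 SD beyond the full-serotonin control mean in both duplicate plates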;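 further: serotonin given first at submaximal then at maximal dose after compound preincubation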); conditions: Fluo-4 calcium flux, at 10 µM, serotonin added to trigger calcium flux; active compounds read high
[15] = system: TRPC4 (mouse), co-expressed with 5HT1a in HEK293; assay: enhancement of serotonin-evoked TRPC4 response – cell-based, second counter screen, HEK293 TRPC4/5HT1a, Fluo-4, counter-screen for TRPC4 potentiator project, confirmation (AID 434979;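 active means signal rise over 3 SD above mean of control wells given weak agonist, in both repeats and first screen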); conditions: Fluo-4 calcium flux, at 10 µM, serotonin added at its EC20 dose; active compounds read high
[16] = nonspecific calcium rise without TRPC4 – cell-based, HEK293 mu-opioid receptor line, counter-screen for TRPC4 activator project, confirmation (AID 449723;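 active means hit in primary screen, with calcium signal over 5 SD above buffer well mean in both duplicates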;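 further: counter screen cells carry the mu-opioid receptor alone and lack TRPC4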); conditions: HEK293 mu-opioid cells, Fluo-4 calcium fluorescence, at 10 µM; active compounds read high
[17] = nonspecific potentiation of DAMGO calcium response – cell-based, HEK293 mu-opioid receptor line, counter-screen for TRPC4 allosteric potentiator project, confirmation (AID 449724;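 active means calcium signal rise more than 3 SD above the low-dose agonist control mean, in both duplicate plates and the primary screen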); conditions: HEK293 mu-opioid receptor cells, Fluo-4 calcium flux, at 10 µM, compound added before EC20 DAMGO stimulus; active compounds read high

COCCSc1ccccc1C(=O)N1CCC(Cc2ccccc2)CC1
inactive: outcome [1] | outcome [2] | outcome [3] | outcome [4] | outcome [5] | outcome [6] | outcome [7] | outcome [8] | outcome [9] | outcome [10] | outcome [11] | outcome [12] | outcome [13] | outcome [14] | outcome [15] | outcome [16] | outcome [17]

COc1cc2c(C(=O)N3CCN(C)CC3)c(CSc3ccccc3)n(C)c2cc1Br
inactive: outcome [1] | outcome [2] | outcome [3] | outcome [5] | outcome [6] | outcome [7] | outcome [8] | outcome [9] | outcome [10] | outcome [11] | outcome [12] | outcome [13] | outcome [14] | outcome [16] | outcome [17]
active: potentiation [4] 25% | potentiation [15] 10.5%

Cc1ccc(C(C)C)c(OCCCCN2CCNCC2)c1
active: potentiation [3] 11% | potentiation [15] 23.8%
inactive: outcome [1] | outcome [2] | outcome [4] | outcome [5] | outcome [6] | outcome [7] | outcome [8] | outcome [9] | outcome [10] | outcome [11] | outcome [12] | outcome [13] | outcome [14] | outcome [16] | outcome [17]

COc1cccc(NC(=O)COc2c(F)c(F)c(C(F)(F)F)c(F)c2F)c1
inactive: outcome [1] | outcome [2] | outcome [3] | outcome [4] | outcome [5] | outcome [6] | outcome [7] | outcome [8] | outcome [9] | outcome [10] | outcome [11] | outcome [12] | outcome [13] | outcome [14] | outcome [15] | outcome [16] | outcome [17]

Cc1ccc(CNC(=O)CCC2CCCN(Cc3cc4ccccc4o3)C2)o1 (stereo not given)
inactive: outcome [1] | outcome [2] | outcome [3] | outcome [4] | outcome [5] | outcome [6] | outcome [7] | outcome [8] | outcome [9] | outcome [10] | outcome [11] | outcome [12] | outcome [13] | outcome [14] | outcome [15] | outcome [16] | outcome [17]

Cc1[nH]nc(Nc2ccccc2)c1[N+](=O)[O-]
active: potentiation [15] 20.8%
inactive: outcome [1] | outcome [2] | outcome [3] | outcome [4] | outcome [5] | outcome [6] | outcome [7] | outcome [8] | outcome [9] | outcome [10] | outcome [11] | outcome [12] | outcome [13] | outcome [14] | outcome [16] | outcome [17]

COc1ccc(OCC(=O)NC2CCCN(Cc3ccc(Cl)cc3)C2)cc1 (stereo not given)
inactive: outcome [1] | outcome [2] | outcome [4] | outcome [5] | outcome [6] | outcome [7] | outcome [8] | outcome [9] | outcome [10] | outcome [11] | outcome [12] | outcome [13] | outcome [14] | outcome [16] | outcome [17]
active: potentiation [3] 26% | potentiation [15] 15.2%

Cc1ccc(S(=O)(=O)Nc2ccc(N=Nc3ccc(O)cc3)cc2)cc1
inactive: outcome [1] | outcome [2] | outcome [3] | outcome [4] | outcome [5] | outcome [6] | outcome [7] | outcome [8] | outcome [9] | outcome [10] | outcome [11] | outcome [12] | outcome [13] | outcome [14] | outcome [15] | outcome [16] | outcome [17]

C=CCNC(=O)C(=O)NCC1CCCN1S(=O)(=O)c1cccs1 (stereo not given)
inactive: outcome [1] | outcome [2] | outcome [3] | outcome [4] | outcome [5] | outcome [6] | outcome [7] | outcome [8] | outcome [9] | outcome [10] | outcome [11] | outcome [12] | outcome [13] | outcome [14] | outcome [16] | outcome [17]
active: potentiation [15] 11.2%

COc1ccc(C(=O)Nc2ccccc2N2CCN(C(=O)c3ccccc3)CC2)cc1Br
inactive: outcome [1] | outcome [2] | outcome [3] | outcome [4] | outcome [6] | outcome [7] | outcome [8] | outcome [9] | outcome [10] | outcome [11] | outcome [12] | outcome [13] | outcome [14] | outcome [15] | outcome [16] | outcome [17]
active: inhibition [5] 75%

CC1(C(=O)OCc2cc(=O)n3cc(Br)ccc3n2)CC1(Cl)Cl (stereo not given)
active: potentiation [3] 15% | potentiation [4] 84% | potentiation [15] 56.2%
inactive: outcome [1] | outcome [2] | outcome [5] | outcome [6] | outcome [7] | outcome [8] | outcome [9] | outcome [10] | outcome [11] | outcome [12] | outcome [13] | outcome [14] | outcome [16] | outcome [17]

COc1ccc(N=C2SCC(=O)N2Cc2ccccc2)cc1
inactive: outcome [1] | outcome [2] | outcome [3] | outcome [4] | outcome [5] | outcome [6] | outcome [7] | outcome [8] | outcome [9] | outcome [10] | outcome [11] | outcome [12] | outcome [13] | outcome [14] | outcome [15] | outcome [16] | outcome [17]

CC[n+]1c(/C=C/Nc2ccccc2)sc2ccccc21
inactive: outcome [1] | outcome [2] | outcome [3] | outcome [4] | outcome [5] | outcome [6] | outcome [7] | outcome [8] | outcome [9] | outcome [10] | outcome [11] | outcome [12] | outcome [13] | outcome [14] | outcome [15] | outcome [16] | outcome [17]

C=C(C)COc1ccc(-c2[nH]ncc2Oc2ccc(OC)cc2)c(O)c1
inactive: outcome [1] | outcome [2] | outcome [3] | outcome [4] | outcome [5] | outcome [6] | outcome [7] | outcome [8] | outcome [9] | outcome [10] | outcome [11] | outcome [12] | outcome [13] | outcome [14] | outcome [15] | outcome [16] | outcome [17]

Cc1ccc(CN(C(=O)c2cc(=O)c3cc(Cl)c(C)cc3o2)C2CCS(=O)(=O)C2)cc1 (stereo not given)
inactive: outcome [1] | outcome [2] | outcome [3] | outcome [4] | outcome [5] | outcome [6] | outcome [7] | outcome [8] | outcome [9] | outcome [10] | outcome [11] | outcome [12] | outcome [13] | outcome [14] | outcome [16] | outcome [17]
active: potentiation [15] 64%
